This is a sample that favours compounds with a hit; in the whole collection about 1.2% have one here.
Mtb betalactam = beta-lactam sensitization of Mtb H37Rv, H37Rv; 330,000 tested, 0.27% active; AID 434955, 2010; M. tuberculosis H37Rv growth with meropenem, percent inhibition; inhibition, % at 25 µM; call rule not given here;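 further: growth measured after seven days incubation then overnight dye step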
RN4220 kill = growth inhibition of S. aureus RN4220, primary screen, OD600; 16 h; inhibition, % (concentration not given with the values); 330,000 tested, 0.33% active; AID 1259311, 2017; in the data active means inhibition above about 85%
PfHsp40 yeast = rescue of yeast from PfHsp40 toxicity, primary screen, S. cerevisiae, ATP luminescence | S. cerevisiae expressing PfHsp40, growth rescue | growth rescue, % at 12.5 µM | 340,000 tested, 0.68% active; in the data active means growth rescue above about 28%, passing the limit was not always enough; inconclusive means no clear call, values can overlap the other calls;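 further: yeast W303a lacking pdr1 and pdr3 grown in galactose medium; growth measured after three days at 30 °C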
Sa ugtP lethal = growth inhibition of ugtP-null S. aureus, primary screen, RN4220 ugtP deletion, OD600; 16 h; growth inhibition, % (concentration not given with the values); 330,000 tested, 0.54% active; AID 1259309, 2017; in the data active means growth inhibition above about 68%
Vc quorum ag = inducers of Vibrio cholerae quorum light production without autoinducers, primary screen, BH1578 luxS cqsA deficient, single point; AID 588436, 2011; activation, % at 18.7 µM; 350,000 tested, 0.16% active; V. cholerae BH1578 lux reporter, luminescence, 6 h; in the data active means activation mostly above about 9.7%, no sharp cut-off; inconclusive means no clear call, values can overlap the other calls; inactive means mostly below about 3.7%
Large screens that a line does not name were inactive.

CC(=O)Nc1cccc(N2C(=O)CC(N3CCC(C(=O)N4CCCCC4)CC3)C2=O)c1 (stereo unspecified)	none
CCC1CCCCN1CCCNC(=O)c1cn(C)c2ccc(S(=O)(=O)N(C)C3CCCCC3)cc2c1=O (stereo unspecified)	PfHsp40 yeast 38
CCOC1OC(C(=O)Nc2ccccc2)=CC(c2ccc3c(c2)OCO3)C1CCCO (stereo unspecified)	none (no result: Mtb betalactam, PfHsp40 yeast, Vc quorum ag)
Cc1cc(N=Nc2ccccc2C(=O)O)c(C)c(C)c1O	PfHsp40 yeast 150
O=C(CCN1C(=O)c2ccccc2C1=O)NC(=S)Nc1ccccc1	none
Cc1nn(-c2ccccc2)c2c1C1(C(=O)N3c4c(cccc41)C(C)CC3(C)C)C(C#N)=C(N)O2 (stereo unspecified)	RN4220 kill 96, Sa ugtP lethal 92
COc1ccc(C2=CC(=O)CC(c3ccc(F)cc3)C2)c(F)c1F (stereo unspecified)	none (no result: Mtb betalactam, PfHsp40 yeast, Vc quorum ag)
CCCCOc1ccc(CN=C(N)N)cc1Cl	Sa ugtP lethal 100
NC(=NN=Cc1ccnc2ccccc12)SC1CC(=O)N(c2ccc(Br)cc2)C1=O (stereo unspecified)	none (no result: Mtb betalactam, PfHsp40 yeast, Vc quorum ag)
O=[N+]([O-])c1cccc2ccc(C=Cc3ccc(Cl)cc3)nc12	none (no result: Mtb betalactam, PfHsp40 yeast, Vc quorum ag)
Cc1[nH][nH]c(=O)c1C(c1c(C)[nH][nH]c1=O)c1cn(C)c2ccccc12	none (no result: Mtb betalactam)
COc1cc(CCCNC(CN)Cc2ccccc2)cc(OC)c1OC (stereo unspecified)	none (no result: Mtb betalactam, PfHsp40 yeast, Vc quorum ag)
Cc1onc(-c2ccccc2Cl)c1C(=O)NC1C(=O)N2C1SC(C)(C)C2C(=O)O (stereo unspecified)	RN4220 kill 99, Sa ugtP lethal 100 (no result: Mtb betalactam, PfHsp40 yeast, Vc quorum ag)
C/C(=N\Nc1ccc(C(=O)O)cc1)c1ccc2c(c1)Nc1ccccc1S2	PfHsp40 yeast 207.3 (no result: RN4220 kill, Sa ugtP lethal)
O=C(NCc1ccccn1)C(=O)NCC1OCCN1S(=O)(=O)c1ccc(F)cc1 (stereo unspecified)	PfHsp40 yeast 33
O=C(/C=C/c1ccccc1)NC(=S)NNC(=O)c1ccco1	PfHsp40 yeast 35
COc1cc2c(cc1OC)CN(CC(=O)Nc1ccc(F)cc1)C(C(=O)O)C2 (stereo unspecified)	PfHsp40 yeast 35
COc1ccc2c(c1)OC(c1cccc(C(F)(F)F)c1)C(O)C2=O (stereo unspecified)	none (no result: Mtb betalactam, PfHsp40 yeast, Vc quorum ag)
Cc1ccc(S(=O)(=O)Nc2cccc3cccnc23)cc1	PfHsp40 yeast inconclusive (no result: RN4220 kill, Sa ugtP lethal)
CCc1ccc(C=C2C(=O)N(C)C(=S)N2CC(=O)OC)s1	none (no result: Mtb betalactam, PfHsp40 yeast, Vc quorum ag)
CCN(CC)C(=O)CSC1=NC(=Cc2ccco2)C(=O)N1c1ccc(OC)c(Cl)c1	none (no result: Mtb betalactam, PfHsp40 yeast, Vc quorum ag)
COC(=O)CN1C(=O)C2C(C3CC3)N3C(=O)CN(CCO)C(=O)[C@@]3(Cc3ccccc3)C2C1=O (stereo partly specified)	none (no result: Mtb betalactam, PfHsp40 yeast, Vc quorum ag)
CCN1CCN(c2ccc(NC(=O)c3ccc([N+](=O)[O-])o3)cc2Cl)CC1	RN4220 kill 99.9, Sa ugtP lethal 99.4 (no result: Mtb betalactam)
O=C(CSc1nccc(-c2cccs2)n1)Nc1ccc(F)c(Cl)c1	Sa ugtP lethal 89
COc1ccc(S(=O)(=O)Nc2cccc3c2OC(CN(C)Cc2ccccc2)C(C)CN(C(C)CO)C3=O)cc1 (stereo unspecified)	none (no result: Mtb betalactam, PfHsp40 yeast, Vc quorum ag)
CC(=O)OCC1=C(C(=O)O)N2C(=O)C(NC(=O)CCn3nc(C)c(Cl)c3C)C2SC1 (stereo unspecified)	RN4220 kill 99, Sa ugtP lethal 99
N[C@@H]1C[C@H]1c1ccccc1	PfHsp40 yeast 44 (no result: RN4220 kill, Sa ugtP lethal)
CCc1ccc2c(c1)c1nnc(NN)nc1n2C	none (no result: RN4220 kill, Sa ugtP lethal)
CC(C)N(Cc1ccccc1)C(=S)NCCN1CCOCC1	PfHsp40 yeast 35
CCCOc1ccc(CCC(=O)NN=Cc2ccc([N+](=O)[O-])o2)cc1	none (no result: Mtb betalactam, PfHsp40 yeast, Vc quorum ag)
O=C(CNc1ccc2c(c1)OCO2)NN=Cc1ccccc1Cl	none (no result: Mtb betalactam, PfHsp40 yeast, Vc quorum ag)
COc1ccccc1N1CCN(N=Cc2cc(Br)ccc2F)CC1	none (no result: Mtb betalactam, PfHsp40 yeast, Vc quorum ag)
CC(=NNC(=S)N1CC2CCC(CC2)C1)c1ccncn1	PfHsp40 yeast 98 (no result: Mtb betalactam, RN4220 kill, Sa ugtP lethal)
Cc1c(CC(=O)N[C@@H](C)C(=O)O)c(=O)oc2c(C)c3occ(-c4ccccc4)c3cc12	RN4220 kill 93.8, Sa ugtP lethal 99.8
Cc1c(C(=O)c2cccc3ccccc23)c2cccc3c2n1C(CN1CCOCC1)CO3 (stereo unspecified)	none (no result: Mtb betalactam, PfHsp40 yeast, Vc quorum ag)
Cn1cc(C=Nn2cnc3scc(-c4ccc(Cl)cc4)c3c2=O)c2ccccc21	none (no result: Mtb betalactam, PfHsp40 yeast, Vc quorum ag)
Oc1c(C(c2ccc(Cl)cc2)N2CCCC2)cc(Cl)c2cccnc12 (stereo unspecified)	RN4220 kill 100, PfHsp40 yeast 53, Sa ugtP lethal 100
Cc1nc2ccccc2c(=O)n1NC(=O)COc1ccccc1	none
Cc1ccc(-c2nc3ccccc3nc2-c2ccccc2)cc1	Sa ugtP lethal 86
Cc1c(Cc2c(Cl)cccc2Cl)c(=O)ccn1C(C)c1ccccc1 (stereo unspecified)	RN4220 kill 98, PfHsp40 yeast 52, Sa ugtP lethal 99 (no result: Mtb betalactam, Vc quorum ag)
COc1ccc(C2CC(=O)Oc3cc(OC)c(OC)c(OC)c32)cc1 (stereo unspecified)	none (no result: Mtb betalactam)
CC=C1COC(C(=O)NCc2cccc(OC)c2OC)(C(F)(F)F)C=C1C=C1CCCCC1 (stereo unspecified)	none (no result: Mtb betalactam, PfHsp40 yeast, Vc quorum ag)
CC(C)(C)c1cc(C=C(C#N)C#N)cc(C(C)(C)C)c1O	PfHsp40 yeast 211
COc1ccc(C(=O)NN=Cc2ccc(OC)c(COc3ccccc3)c2)cc1	none (no result: Mtb betalactam, PfHsp40 yeast, Vc quorum ag)
CCOc1ccc(CC(=O)Nc2nccs2)cc1OCC	PfHsp40 yeast 38 (no result: RN4220 kill, Sa ugtP lethal)
O=C(NN=Cc1c(O)ccc2ccccc12)C1CC1	Sa ugtP lethal 90 (no result: Mtb betalactam)
S=C(Nc1ccc(OCc2ccccc2)cc1)Nc1cccc(Cl)c1Cl	PfHsp40 yeast 67.3
Nc1c(C(=O)NN=Cc2ccc([N+](=O)[O-])cc2)cnn1-c1ccccc1	none (no result: Mtb betalactam, PfHsp40 yeast, Vc quorum ag)
Cc1ccc(-c2nnc(NC(=O)c3ccc([N+](=O)[O-])o3)o2)c(C)c1	Sa ugtP lethal 92
CCOC(=O)C1C2COc3cc(OC)ccc3C2N2C(=O)N(c3ccc(Br)cc3)C(=O)[C@]12C (stereo partly specified)	none (no result: Mtb betalactam, PfHsp40 yeast, Vc quorum ag)
Cc1ccc(Cn2ccc(=O)c(Cc3c(Cl)cccc3Cl)c2C)cc1	RN4220 kill 100, Sa ugtP lethal 101
Cc1ccccc1NC(=O)c1cc2ccccc2o1	none
Cc1cc(C)nc(NS(=O)(=O)c2ccc(NC(=S)NC(=O)C3CCCC3)cc2)n1	Sa ugtP lethal 86
Cc1ccc(NC(=O)c2ccc([N+](=O)[O-])o2)c(C)c1	none
NC(=S)NN=Cc1c(O)c(Br)cc2oc3c(c12)CCCC3	none (no result: Mtb betalactam, PfHsp40 yeast, Vc quorum ag)
Cc1ccc(C(=O)CN2/C(=C(\O)c3ccccc3)C(=O)c3ccccc3S2(=O)=O)c(C)c1	PfHsp40 yeast 35.3
Fc1cccc(Cl)c1C=NNc1c(Cl)cncc1Cl	none (no result: Mtb betalactam, PfHsp40 yeast, Vc quorum ag)
Oc1c(C=Nc2ccccn2)sc2ccccc12	none (no result: Mtb betalactam, PfHsp40 yeast, Vc quorum ag)
Cc1ccc(SCC(=O)N(Cc2nc(-c3ccccc3)no2)C(C)C)cc1	Vc quorum ag 25
O=c1c2ccccc2nc(/C=C/c2ccc(O)cc2)n1-c1ccccc1O	RN4220 kill 95, Sa ugtP lethal 91
N#CC(C#N)=C1C=CC=CN1/C(=C\c1ccco1)C(=O)c1ccc(-c2ccccc2)cc1	PfHsp40 yeast 56
COc1c(N2CCN[C@H](C)C2)c(F)cc2c(=O)c(C(=O)O)cn(C3CC3)c12	none (no result: RN4220 kill, PfHsp40 yeast, Sa ugtP lethal, Vc quorum ag)
COc1cc2c(c(OC)c1OC)-c1ccc(O)cc1C(NC(C)=O)CC2 (stereo unspecified)	none (no result: Mtb betalactam)
Cc1ccc(C(=O)OCc2nnc(-c3ccc(Br)cc3)o2)cc1	PfHsp40 yeast 27
CC(=O)C(C(C)=O)c1c(Cl)c(O)c(O)c2c(C(=O)c3ccccc3)coc12	PfHsp40 yeast 51.2 (no result: RN4220 kill, Sa ugtP lethal)
O=c1cc(-c2ccc(O)cc2)oc2cc(OC3OC(CO)C(O)C(O)C3OC3OC[C@](O)(CO)C3O)cc(O)c12 (stereo partly specified)	none (no result: Mtb betalactam, PfHsp40 yeast, Vc quorum ag)
COc1cc(NC(=O)c2ccc([N+](=O)[O-])o2)ccc1NC(=O)c1cccs1	RN4220 kill 100, Sa ugtP lethal 100
Cc1c(CC(=O)O)c(=O)oc2c(C)c3occ(-c4ccc(F)cc4)c3cc12	RN4220 kill 95.0, Sa ugtP lethal 99.6
O=C1C(Cc2ccccc2)NCC=CCC(c2ccc(Cl)cc2)N1Cc1ccccc1 (stereo unspecified)	none (no result: Mtb betalactam, PfHsp40 yeast, Vc quorum ag)

Assay outcomes: PubChem, several laboratories
